# Screens from PubChem BioAssay.
# OTUD3 inh: human OTUD3 deubiquitinase inhibition; Q5T2D3; purified OTUD3, Ub-rhodamine fluorescence, 2 h; inhibition, % at 25 µM; 47,000 tested, 0.7% active; AID 1645858
# Target sequence (Q5T2D3 whole entry, looked up): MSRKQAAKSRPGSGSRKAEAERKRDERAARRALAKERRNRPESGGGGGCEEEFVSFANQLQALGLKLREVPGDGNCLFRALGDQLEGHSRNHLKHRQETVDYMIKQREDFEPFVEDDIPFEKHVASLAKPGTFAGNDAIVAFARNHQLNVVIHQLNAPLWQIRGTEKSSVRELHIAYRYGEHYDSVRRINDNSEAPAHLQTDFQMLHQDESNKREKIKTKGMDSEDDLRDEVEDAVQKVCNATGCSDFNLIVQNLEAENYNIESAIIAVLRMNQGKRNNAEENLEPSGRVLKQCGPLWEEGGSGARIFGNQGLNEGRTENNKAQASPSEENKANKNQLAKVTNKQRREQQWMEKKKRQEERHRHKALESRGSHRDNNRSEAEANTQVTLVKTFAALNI
# USP28 inh: inhibitors of human USP28 deubiquitinase; Q96RU2; purified USP28, Ub-rhodamine cleavage fluorescence, 30 min; inhibition, % at 25 µM; 47,000 tested, 3% active
# Starred values were filed as active, the others as inactive. A selection: hits, their analogues and other compounds. The true share with any hit is near 3.3%. Cut-off read from the data, not from the text of the source: active = inhibition above about 30%; inactive = the rest.
SMILES,OTUD3 inh,USP28 inh
CCc1nccn1Cc1nc(-c2ccc(Cl)cc2)no1,-1.3,42.8*
Cn1ncc2c(NCc3ccccc3)nc(NCCO)nc21,0.1,-8.2
O=C(Cn1c(=O)n(Cc2ccc(F)cc2)c(=O)c2ncccc21)Nc1ccccc1,5.3,16.2
CCOC(=O)c1ccc(NC(=O)c2ccc(S(=O)(=O)N3CCc4ccccc4C3)cc2)cc1,8.9,9.4
O=C(c1cc2occc2c(Nc2ccc(F)cc2)n1)N1CCN(c2ccccn2)CC1,6.2,13.1
CCc1nccn1Cc1noc(-c2ccc(C)c(C)c2)n1,-3.3,38.6*
CCn1cc2c(n1)c(=O)n(Cc1ccccc1)c(=O)n2CC(=O)NCc1ccc(C)cc1,34.7*,26.7
CCOc1ccccc1C1CC(=O)Nc2c1c(C)nn2-c1nncc(-c2ccc(C)cc2)n1 (configuration not stated),11.4,4.1
COC(=O)c1ccc(CSc2nnc(/C=C/c3ccccc3)o2)cc1,-2.9,-14.7
CC(=O)N1c2ccccc2CC1C(=O)N1CCN(c2ccccn2)CC1 (configuration not stated),8.3,5.0
O=C(Nc1cccc(F)c1)c1cc(-c2ccncc2)n(-c2ccc(F)cc2)n1,2.6,1.8
Cc1cccc(C(=O)NCC2COCc3c(-c4ccoc4)nnn3C2)n1 (configuration not stated),-0.6,-1.0
Cc1ccc(Cl)c(-n2nnc(C(=O)Nc3ccccc3F)c2C)c1,12.1,9.3
CCCN1Cc2cccc(C(=O)NCc3ccc(OC)cc3)c2C1=O,-3.4,10.6
c1ccc(CSc2ccc3nnc(-c4ccccn4)n3n2)cc1,10.6,33.5*
O=C(c1ccc(Oc2ncc(C(F)(F)F)cc2Cl)cc1)C1CC1c1ccc(Cl)cc1 (configuration not stated),13.3,6.5
COc1ccccc1NC(=O)N1CCN(c2nc3ccncc3n(CC(C)C)c2=O)CC1,0.1,-1.0
CC(=O)Nc1ccc(S(=O)(=O)N2CCCC(C(=O)NCCc3ccc(O)cc3)C2)cc1 (configuration not stated),-7.2,-13.9
CCN1CCC(n2c(C(F)(F)F)nc3c(Oc4ccccc4)cccc32)CC1,-10.8,-3.0
COC(=O)c1cccc(Nc2c(-c3ccc(OC)cc3)nc3cnccn23)c1,-35.9,-42.1
Cc1ccc(Cn2c(=O)c3ncccc3n(CC(=O)NCc3ccc(F)cc3)c2=O)cc1,45.2*,78.4*
Cc1ccc(C)c(Nc2nc(NCc3ccccc3)c3ccccc3n2)c1,32.9*,61.0*
CC(=O)N1CCOc2cc(S(=O)(=O)N3CCCC3c3cc(C)no3)ccc21 (configuration not stated),19.3,51.7*
Cc1sc(NC(=O)CNc2ccccc2)nc1-c1ccc2c(c1)CCN2C(=O)C1CCCCC1,-2.0,10.4
CC(C)c1ccc(N2CCN(Cc3ccc(F)cc3)C2=O)cc1,6.7,30.7*
SMILES,OTUD3 inh,USP28 inh
Cc1noc(C)c1S(=O)(=O)Nc1ccc(C(=O)Nc2ccc3c(c2)OCCO3)cc1,-0.3,84.5*
Cc1nc(-c2ccccc2)sc1C(=O)NCc1ccc2c(c1)OCO2,0.3,5.6
O=C(Cc1cccc2ccccc12)Nc1ccc2c(c1)NC(=O)CO2,0.6,49.7*
O=C(Nc1ccc(N2CCOCC2)c(C(F)(F)F)c1)c1ccco1,8.8,9.9
CC(C)(C)c1ccc(Cn2nnc3c(=O)[nH]c(C4CCN(S(=O)(=O)c5ccc(S(=O)(=O)NC6CCCC6)cc5)CC4)nc32)cc1,6.8,0.2
COc1cc(NC(=O)CN2CCc3ccccc32)cc(OC)c1OC,1.2,2.4
COc1ccc(NC(=O)CC2C(=O)N(c3ccc(OC)cc3)C(=O)N2Cc2cccnc2)cc1 (configuration not stated),-2.1,-2.6
O=C1Nc2ccccc2C(=O)N2CCCC12 (configuration not stated),10.2,9.7
CC(=O)NC(Cc1ccccc1)C(=O)OCC(=O)c1ccc(-c2ccccc2)cc1 (configuration not stated),7.1,4.4
Cc1nn(-c2cc(N(C)C)ncn2)c(C)c1CCC(=O)NCc1ccccc1Cl,-0.2,-3.4
COc1ccc(C(=O)N2CCC3(C2)Nc2cccnc2NC3=NC2CCCC2)cn1 (configuration not stated),-171.2,-245.0
N#Cc1ccc(CN2C(=O)NC3(CCCc4ccccc43)C2=O)cc1 (configuration not stated),-9.0,-10.6
COc1ccc(S(=O)(=O)N2CCC(c3ncc(C)[nH]3)C2)cc1 (configuration not stated),12.0,8.7
COc1ccc(CCNC(=O)COc2ncnc3oc(C)c(C)c23)cc1OC,7.3,56.8*
Cc1nc2cc(C(=O)NCCC3=CCCCC3)ccc2n1-c1cccc(F)c1,6.1,39.7*
Cc1ccc(CN2CCCn3nc(C(=O)NCc4ccc(F)cc4)cc3C2=O)cc1,7.7,13.5
O=C1Nc2ccccc2C(=O)C1C(c1ccc(Cl)cc1)C1C(=O)Nc2ccccc2C1=O (configuration not stated),27.8,39.9*
Cc1ccc2c(=O)c3c([nH]c2c1C)CCN(CC(=O)NCc1ccccc1)C3,1.3,18.1
CC1(C)CC[C@]2(C(=O)O)CC[C@]3(C)C(=CCC4[C@@]5(C)CC[C@H](O)[C@@](C)(CO)C5CC[C@]43C)[C@@H]2C1 (some centres not stated),80.7*,81.8*
FC(F)(F)c1cccc(CSc2ccc3nnc(-c4ccccn4)n3n2)c1,-2.6,77.6*
Cc1cccc(C(=O)N2C[C@H](OCC3CC3)[C@H]3OCCC[C@H]32)n1,-7.9,-11.0
Cc1nc(N2CCN(C)CC2)ncc1C(=O)NCc1ccco1,0.1,-15.5
COCCN1Cc2cccc(C(=O)NCc3ccccc3OC)c2C1=O,-0.5,11.1
Nc1[nH]nc2nc(C3CCN(C(=O)c4cc(C5CC5)on4)CC3)cc(C(F)(F)F)c12,-3.9,1.5
Cc1ccc(S(=O)(=O)Nc2cc(N3CCCS3(=O)=O)ccc2C)cc1,2.9,2.6
SMILES,OTUD3 inh,USP28 inh
O=C(CSc1nnc2ccc(-c3ccc4c(c3)OCO4)nn12)NCC1CCCO1 (configuration not stated),23.0,9.7
CN(C)C1CCN(C(=O)c2cc(-c3ccn(-c4ccccc4)n3)n3ccccc23)CC1,-168.5,-258.1
O=C(Nc1ccncc1)C1Cn2ccnc2C2(CCN(C(=O)C3CC3)CC2)O1 (configuration not stated),-15.4,0.1
CC(C)c1ccc(N2CCN(Cc3cccnc3)C2=O)cc1,7.9,13.7
Cc1ccc(-n2ccnc(NC(=O)c3ccccn3)c2=O)cc1C,0.8,-11.7
CCCOc1ccc(C(=O)CCN2CCN(c3ccccc3OC)CC2)cc1,10.5,12.1
COc1ccccc1CNC(=O)Nc1cccc2ccccc12,9.8,4.3
O=C(CN1CCc2ccccc2C1)Nc1nc(-c2ccc3c(c2)CCN3C(=O)C2CC2)cs1,-15.6,-6.0
Cc1ccc(NC(=O)c2cc(CN3CCOCC3)on2)c(Cl)c1,-4.9,-14.2
COc1cccc(CC(=O)NC2CCN(c3ccc(F)cc3)C2=O)c1 (configuration not stated),-13.3,-8.0
Cn1c(=O)c(C(=O)Nc2ccc(Br)cc2)nc2ccccc21,6.6,12.8
Nc1ncnc2c1ncn2[C@@H]1O[C@H](CO)C[C@@H]1O,50.4*,43.6*
CCc1nnc(NC(=O)c2nnn(-c3ccccc3Cl)c2C)s1,16.5,59.8*
CCc1cc(C2CCCN2S(=O)(=O)c2ccc3c(c2)OCCN3C(C)=O)on1 (configuration not stated),7.9,38.6*
COc1cccc(CN2CCN(c3ccc(F)cc3)C2=O)c1,-1.8,40.3*
